# Test results: PubChem BioAssay AID2284421 (EPA ToxCast)
# Calls of active or inactive are those of the source. Rule for the calls: active = hit-call score of the fitted dose curve at least 0.9, where 1 is the maximum; inactive = score below 0.9.
# Test system: Brachyury (BRA) Protein Expression, Deisenroth Lab, TBXT (gene 6862)
# Experiment: CCTE_Deisenroth_DEVTOX-GLR_Meso_BRA: CCTE's DevTox GLR-Meso Assay Evaluation of Brachyury (BRA) Protein Expression, Deisenroth Lab
# Description: CCTE_Deisenroth_DEVTOX-GLR_Meso assay is a cell-based, multiplex-readout assay that uses RUES2-GLR, a human pluripotent cell line, with measurements taken at 48 hours after chemical dosing in a 384-well microplateCCTE_Deisenroth_DEVTOX-GLR_Meso_BRA is 1 of 4 assay components calculated from the CCTE_Deisenroth_DEVTOX-GLR_Meso assay and it measures an the percentage of cells in an mesoderm state. Using a type of inducible fluorescent protein reporter, gain-of-signal activity can be used to understand changes in gene expression with fluorescent microscopy. The percentage of BRA+ cells are determined by calculating the number of BRA+ cells divided by the cell count. To generalize the intended target to other relatable targets, this assay component is annotated to the transcription factor intended target family, where the subfamily is T-box protein.Data from the assay component CCTE_Deisenroth_DEVTOX-GLR_Meso_BRA was analyzed as 1 assay endpoint. The endpoint is the percent change in BRA+ cell population relative to the 0.2% DMSO control in the CCTE_Deisenroth_DEVTOX-GLR_Meso assay. Furthermore, this assay endpoint can be referred to as a primary readout, because this assay has produced multiple assay endpoints where this one serves as a measure of mesoderm differentiation.
# All assay protocols are aligned to the DevTox GLR-Endo assay workflow. Cells are seeded into 384-well microplates for 24 hours prior to initiating differentiation in defined media for a total duration of 48 hours. A total of two chemical exposures are administered in 24-hour intervals during the 48-hour differentiation period. At the assay termination point, cells are fixed and stained with a fluorescent dye demarcating the nucleus. High-content imaging is used to acquire brightfield and fluorescent channel images across 5 fields per well. Cell identification and mean biomarker fluorescence intensities are calculated with image analysis software to determine the total cell counts for viability assessment and the biomarker expression frequency for each lineage-dependent assay. A typical experimental design tests a 10-point concentration series (1 nM - 200 uM) for 28 compounds in single technical replicate. Assay plate controls include non-differentiated pluripotent cells (baseline control), lineage-specific differentiated cells (differentiation control), and DMSO solvent exposed differentiated cells (solvent control). Experiments typically comprise a minimum of four experimental replicates (n=4).
SMILES,outcome,AC50
O=c1[nH]cc(F)c(=O)[nH]1,inactive,
O=C1NC(=O)C(c2ccccc2)(c2ccccc2)N1,inactive,
O=C1NS(=O)(=O)c2ccccc21,inactive,
Nc1cccc2c1C(=O)N(C1CCC(=O)NC1=O)C2=O (stereo unspecified),inactive,
CS(=O)(=O)OCCCCOS(C)(=O)=O,inactive,
CCN(CC)CCNC(=O)c1c(C)[nH]c(/C=C2\C(=O)Nc3ccc(F)cc32)c1C,inactive,
CC/C(=C(/CC)c1ccc(O)cc1)c1ccc(O)cc1,,19.8 µM (active)
CC1(C)S[C@@H]2[C@H](NC(=O)Cc3ccccc3)C(=O)N2[C@H]1C(=O)O,inactive,
CC(C)(c1ccc(O)cc1)c1ccc(O)cc1,inactive,
CC1=C(/C=C/C(C)=C/C=C/C(C)=C\C(=O)O)C(C)(C)CCC1,inactive,
CC(=O)Nc1ccc(O)cc1,inactive,
O=C1CCC(N2C(=O)c3ccccc3C2=O)C(=O)N1 (stereo unspecified),inactive,
Nc1nc2ncc(CNc3ccc(C(=O)N[C@@H](CCC(=O)O)C(=O)O)cc3)nc2c(=O)[nH]1,inactive,
CCCC(CCC)C(=O)O,inactive,
CN(Cc1cnc2nc(N)nc(N)c2n1)c1ccc(C(=O)N[C@@H](CCC(=O)O)C(=O)O)cc1,inactive,
CC1=C(/C=C/C(C)=C/C=C/C(C)=C/C(=O)O)C(C)(C)CCC1,inactive,
